Calls of active or inactive are those of the source. How the source made its calls: active means hit-call score of the fitted dose curve at least 0.9, where 1 is the maximum; inactive means score below 0.9.
Columns and labels:
[1] = read-out: Tissue Factor, F3 (gene 2152); assay: BSK_CASM3C_TissueFactor: BioMAP Diversity Plus: CASM3C Assay for Tissue Factor Biomarker Activity (AID 2283052); conditions: primary human coronary artery smooth muscle cells; actives raise or lower the signal;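 further: cell surface tissue factor protein level read by ELISA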
[2] = read-out: Urokinase-type plasminogen activator receptor (uPAR), PLAUR (gene 5329); assay: BSK_CASM3C_uPAR: BioMAP Diversity Plus: CASM3C Assay for Urokinase-type plasminogen activator receptor (uPAR) Biomarker Activity (AID 2283054); conditions: primary human coronary artery smooth muscle cells; actives raise or lower the signal;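 further: cell-surface uPAR protein level quantified by ELISA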
[3] = read-out: Collagen III, COL3A1 (gene 1281); assay: BSK_hDFCGF_CollagenIII: BioMAP Diversity Plus: hDFCGF Assay for Collagen III Biomarker Activity (AID 2283056); conditions: primary human foreskin fibroblasts; actives raise or lower the signal
In short: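 Human foreskin fibroblast primary cultures sampled 24 h after dosing; Collagen III quantified by ELISA. Signal fitted bidirectionally against DMSO baseline.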

[4] = read-out: Epidermal growth factor receptor (EGFR), EGFR (gene 1956); assay: BSK_hDFCGF_EGFR: BioMAP Diversity Plus: hDFCGF Assay for Epidermal growth factor receptor (EGFR) Biomarker Activity (AID 2283057); conditions: primary human foreskin fibroblasts; actives raise or lower the signal
In short: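 ELISA readout of EGFR on human dermal fibroblasts (primary foreskin cells), 24 h post-dosing; bidirectional curve fit vs DMSO baseline, gain or loss of signal scored.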

[5] = read-out: Interleukin-8 (IL8), CXCL8 (gene 3576); assay: BSK_hDFCGF_IL8: BioMAP Diversity Plus: hDFCGF Assay for Interleukin-8 (IL8) Biomarker Activity (AID 2283058); conditions: primary human foreskin fibroblasts; actives raise or lower the signal
In short: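 Primary human foreskin fibroblasts (hDFCGF system) dosed with chemical; IL-8 measured by ELISA 24 hours later. Bidirectional curve fitting relative to DMSO baseline; cytotoxicity tracked in parallel cultures by SRB total protein staining.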

[6] = read-out: Macrophage colony-stimulating factor (MCSF), CSF1 (gene 1435); assay: BSK_hDFCGF_MCSF: BioMAP Diversity Plus: hDFCGF Assay for Macrophage colony-stimulating factor (MCSF) Biomarker Activity (AID 2283060); conditions: primary human foreskin fibroblasts; actives raise or lower the signal
In short: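 Human foreskin fibroblast primary cultures; M-CSF measured by ELISA 24 hours after chemical dosing. Bidirectional fitting relative to DMSO, with overt cytotoxicity tracked by parallel SRB total-protein staining (0.1% SRB, 10% TCA fixation, 560 nm).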

[7] = BSK_hDFCGF_SRB: Viability Assessment in the BioMAP Diversity Plus: hDFCGF Assay (AID 2283061); conditions: primary human foreskin fibroblasts;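 further: cells exposed to compound for 24 h before the read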
In short: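 Human foreskin fibroblasts in 96-well plates were treated 24 h. Total protein was measured by 0.1% SRB staining after 10% TCA fixation, read at 560 nm. Data were fitted bidirectionally against DMSO.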

[8] = read-out: TIMP metallopeptidase inhibitor 1 (TIMP1), TIMP1 (gene 7076); assay: BSK_hDFCGF_TIMP1: BioMAP Diversity Plus: hDFCGF Assay for TIMP metallopeptidase inhibitor 1 (TIMP1) Biomarker Activity (AID 2283062); conditions: primary human foreskin fibroblasts; actives raise or lower the signal
In short: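 Human foreskin fibroblast primary cultures dosed for 24 h; secreted/surface TIMP-1 quantified by ELISA. Bidirectional curve fitting against DMSO baseline; cytotoxicity tracked in parallel cultures by SRB total-protein staining.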

[9] = read-out: Monokine induced gamma interferon (MIG), CXCL9 (gene 4283); assay: BSK_hDFCGF_MIG: BioMAP Diversity Plus: hDFCGF Assay for Monokine induced gamma interferon (MIG) Biomarker Activity (AID 2283063); conditions: primary human foreskin fibroblasts; actives raise or lower the signal
In short: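 MIG/CXCL9 measured by ELISA 24 h after dosing primary human skin fibroblasts. Activity fitted in both directions against DMSO controls. Cytotoxicity was checked in parallel cultures by SRB staining read at 560 nm.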

[10] = read-out: Matrix Metallopeptidase 1 (MMP1), MMP1 (gene 4312); assay: BSK_hDFCGF_MMP1: BioMAP Diversity Plus: hDFCGF Assay for Matrix Metallopeptidase 1 (MMP1) Biomarker Activity (AID 2283064); conditions: primary human foreskin fibroblasts; actives raise or lower the signal
In short: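 MMP1 levels quantified by ELISA 24 h after dosing human dermal fibroblast cultures, with parallel SRB total-protein staining for overt cytotoxicity. Data fitted in both directions against DMSO baseline.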

[11] = read-out: Vascular cell adhesion molecule 1 (VCAM1), VCAM1 (gene 7412); assay: BSK_hDFCGF_VCAM1: BioMAP Diversity Plus: hDFCGF Assay for Vascular cell adhesion molecule 1 (VCAM1) Biomarker Activity (AID 2283065); conditions: primary human foreskin fibroblasts; actives raise or lower the signal;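 on AC50: VCAM-1 protein level quantified by ELISA after 24 h chemical exposure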
In short: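 Human foreskin fibroblast primary cells dosed with chemical, VCAM-1 measured by ELISA at 24 h. Bidirectional curve fitting relative to DMSO as negative control/baseline.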

[12] = read-out: Plasminogen activator inhibitor-1 (PAI1), SERPINE1 (gene 5054); assay: BSK_hDFCGF_PAI1: BioMAP Diversity Plus: hDFCGF Assay for Plasminogen activator inhibitor-1 (PAI1) Biomarker Activity (AID 2283066); conditions: primary human foreskin fibroblasts; actives raise or lower the signal
In short: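 ELISA readout of PAI-1 from primary human skin fibroblast cultures, 24 h after compound addition. Gain or loss of signal was fitted bidirectionally against DMSO baseline.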

[13] = read-out: Intercellular Adhesion Molecule 1 (ICAM1), ICAM1 (gene 3383); assay: BSK_KF3CT_ICAM1: BioMAP Diversity Plus: KF3CT Assay for Intercellular Adhesion Molecule 1 (ICAM1) Biomarker Activity (AID 2283067); conditions: primary human keratinocytes with fibroblasts; actives raise or lower the signal
In short: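 Human keratinocyte–foreskin fibroblast co-culture was treated for 24 h. Cell-surface ICAM-1 was quantified by ELISA, fitted bidirectionally relative to DMSO. Cytotoxicity was checked in parallel cultures by SRB total-protein staining.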

[14] = read-out: Interferon-gamma inducible Protein 10 (IP10), CXCL10 (gene 3627); assay: BSK_KF3CT_IP10: BioMAP Diversity Plus: KF3CT Assay for Interferon-gamma inducible Protein 10 (IP10) Biomarker Activity (AID 2283068); conditions: primary human keratinocytes with fibroblasts; actives raise or lower the signal
In short: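 In a primary skin co-culture of keratinocytes and fibroblasts, IP-10 is quantified by ELISA at 24 h after dosing. SRB staining of parallel wells monitors overt toxicity. Curves are fitted both directions against DMSO.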

[15] = BSK_KF3CT_SRB: Viability Assessment in the BioMAP Diversity Plus: KF3CT Assay (AID 2283069); conditions: primary human keratinocytes with fibroblasts;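 further: total protein by sulforhodamine B staining as a cytotoxicity measure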
In short: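 Cytotoxicity was gauged by SRB staining (0.1% SRB, 10% TCA fixation, 560 nm) of parallel cultures at 24 h. The cells were primary human skin keratinocytes co-cultured with fibroblasts, and activity was fitted in both directions against DMSO.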

[16] = read-out: Interleukin-1 alpha (IL1a), IL1A (gene 3552); assay: BSK_KF3CT_IL1a: BioMAP Diversity Plus: KF3CT Assay for Interleukin-1 alpha (IL1a) Biomarker Activity (AID 2283070); conditions: primary human keratinocytes with fibroblasts; actives raise or lower the signal
In short: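 IL-1a was detected by ELISA 24 h after chemical treatment of a co-culture of human skin keratinocytes and foreskin fibroblasts. Gain or loss of signal was fitted against the DMSO baseline.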

[17] = read-out: Matrix Metallopeptidase 9 (MMP9), MMP9 (gene 4318); assay: BSK_KF3CT_MMP9: BioMAP Diversity Plus: KF3CT Assay for Matrix Metallopeptidase 9 (MMP9) Biomarker Activity (AID 2283074); conditions: primary human keratinocytes with fibroblasts; actives raise or lower the signal;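 on AC50: MMP9 protein level quantified by ELISA in the co-culture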
In short: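 MMP-9 quantified by ELISA after 24 h chemical treatment of primary human skin keratinocyte/fibroblast co-cultures; gain or loss fitted against DMSO, with parallel SRB staining (0.1% SRB, 560 nm) for overt cytotoxicity.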

[18] = read-out: urokinase plasminogen activator (uPA), PLAU (gene 5328); assay: BSK_KF3CT_uPA: BioMAP Diversity Plus: KF3CT Assay for urokinase plasminogen activator (uPA) Biomarker Activity (AID 2283075); conditions: primary human keratinocytes with fibroblasts; actives raise or lower the signal
In short: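 ELISA read-out of uPA 24 h after dosing human skin keratinocytes co-cultured with foreskin fibroblasts. Signal change fitted both ways relative to DMSO; sulforhodamine B on parallel cultures marks overt cytotoxicity.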

[19] = read-out: Interleukin-8 (IL8), CXCL8 (gene 3576); assay: BSK_LPS_IL8: BioMAP Diversity Plus: LPS Assay for Interleukin-8 (IL8) Biomarker Activity (AID 2283078); conditions: primary human HUVEC with PBMC; actives raise or lower the signal
In short: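 Human umbilical vein endothelial cells co-cultured with PBMC, LPS-stimulated, exposed to compound for 24 h. IL-8 quantified by ELISA; fitted in both directions against DMSO, with SRB total-protein staining of parallel cultures for cytotoxicity.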

[20] = read-out: Monocyte Chemoattractant Protein-1 (MCP1), CCL2 (gene 6347); assay: BSK_LPS_MCP1: BioMAP Diversity Plus: LPS Assay for Monocyte Chemoattractant Protein-1 (MCP1) Biomarker Activity (AID 2283081); conditions: primary human HUVEC with PBMC; actives raise or lower the signal;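 on AC50: secreted MCP-1 protein quantified by ELISA in culture supernatant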
In short: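 Human umbilical vein endothelial cells co-cultured with PBMC, LPS-stimulated; secreted MCP-1 measured by ELISA 24 h after compound addition. Bidirectional curve fitting against DMSO baseline; SRB total-protein staining in parallel cultures for cytotoxicity.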

Measured: AC50

CCCCCCCCCCCC#N
active: [6] 28.8 µM | [7] 29.1 µM | [8] 33 µM | [9] 29.7 µM | [10] 37.7 µM | [11] 20.6 µM | [12] 31.8 µM | [19] 29 µM
inactive: [1] | [2] | [3] | [4] | [5] | [13] | [14] | [15] | [16] | [17] | [18] | [20]

COc1ccc(CO)cc1
inactive: [1] | [2] | [3] | [4] | [5] | [6] | [7] | [8] | [9] | [10] | [11] | [12] | [13] | [14] | [15] | [16] | [17] | [18] | [19] | [20]

Clc1ccc(-c2ccccc2)cc1
inactive: [1] | [2] | [3] | [4] | [5] | [6] | [7] | [8] | [9] | [10] | [11] | [12] | [13] | [14] | [15] | [16] | [17] | [18] | [19] | [20]

O=[N+]([O-])c1ccc(Cl)cc1
inactive: [1] | [2] | [3] | [4] | [5] | [6] | [7] | [8] | [9] | [10] | [11] | [12] | [13] | [14] | [15] | [16] | [17] | [18] | [19] | [20]

C=CCN(CC=C)C(=O)C(Cl)Cl
inactive: [1] | [2] | [3] | [4] | [5] | [6] | [7] | [8] | [9] | [10] | [11] | [12] | [13] | [14] | [15] | [16] | [17] | [18] | [19] | [20]

O=[N+]([O-])C=Cc1ccccc1
inactive: [4]
active: [1] 20 µM | [2] 8.89 µM | [3] 33.1 µM | [5] 4.35 µM | [6] 2.91 µM | [7] 20 µM | [8] 13 µM | [9] 2.4 µM | [10] 3.96 µM | [11] 1.41 µM | [12] 4.03 µM | [13] 6.1 µM | [14] 6.18 µM | [15] 2.46 µM | [16] 5.78 µM | [17] 3.08 µM | [18] 10.2 µM | [19] 20 µM | [20] 10.3 µM

c1ccc(Nc2ccc3ccccc3c2)cc1
inactive: [1] | [2] | [4] | [5] | [9] | [19] | [20]
active: [3] 30.7 µM | [6] 34.4 µM | [7] 30.6 µM | [8] 31.5 µM | [10] 33.3 µM | [11] 30.1 µM | [12] 29.3 µM | [13] 36.6 µM | [14] 36.3 µM | [15] 36.9 µM | [16] 24.2 µM | [17] 28.3 µM | [18] 30.7 µM

Source: PubChem BioAssay (EPA / NIEHS)
